The campaign covered roughly 1,000 compounds. About 570 (57%) were called active. No rule for the calls is given here. So high a share suggests a set chosen from earlier hits. These entries were drawn from the full list.

The target in the test is Potassium voltage-gated channel subfamily KQT member 2 (Rattus norvegicus) (UniProt O88943). The test can be described thus: blockers of KCNQ2 thallium flux – cell-based, confirmation (AID 493025).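 As to activity change, negative = inhibition: 0% = vehicle wells and values are ratio percent relative to vehicle.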 The conditions noted are these: KCNQ2-expressing cells, at 10 µM; activity change, negative = inhibition: hits give low values; outcome: inhibition.
Chain of Potassium voltage-gated channel subfamily KQT member 2 (Rattus norvegicus) (O88943 whole entry, looked up): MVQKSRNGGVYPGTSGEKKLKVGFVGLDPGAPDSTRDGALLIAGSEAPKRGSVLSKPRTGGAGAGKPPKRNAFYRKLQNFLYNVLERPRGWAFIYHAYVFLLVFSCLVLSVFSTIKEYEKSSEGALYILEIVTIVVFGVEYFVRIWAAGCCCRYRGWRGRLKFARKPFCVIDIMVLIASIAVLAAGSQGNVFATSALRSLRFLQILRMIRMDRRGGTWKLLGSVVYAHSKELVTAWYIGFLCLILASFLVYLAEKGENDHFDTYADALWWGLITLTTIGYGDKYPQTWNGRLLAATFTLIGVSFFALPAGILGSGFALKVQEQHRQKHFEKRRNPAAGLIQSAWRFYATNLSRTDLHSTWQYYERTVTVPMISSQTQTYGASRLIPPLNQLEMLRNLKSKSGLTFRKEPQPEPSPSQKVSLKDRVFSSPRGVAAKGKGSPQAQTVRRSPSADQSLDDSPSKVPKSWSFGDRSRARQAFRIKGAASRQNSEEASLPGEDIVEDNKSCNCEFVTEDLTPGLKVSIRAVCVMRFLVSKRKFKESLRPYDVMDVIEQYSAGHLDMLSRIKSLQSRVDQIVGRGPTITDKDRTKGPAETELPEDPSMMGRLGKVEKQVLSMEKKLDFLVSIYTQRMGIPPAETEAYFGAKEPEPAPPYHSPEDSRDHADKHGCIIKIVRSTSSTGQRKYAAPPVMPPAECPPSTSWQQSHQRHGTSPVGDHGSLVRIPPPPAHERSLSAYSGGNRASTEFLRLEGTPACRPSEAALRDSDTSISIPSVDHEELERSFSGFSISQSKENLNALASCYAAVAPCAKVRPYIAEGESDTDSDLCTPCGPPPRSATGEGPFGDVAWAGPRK
Regarding `CN(Cc1ccccc1F)C(=O)C(Cc1ccccc1)NC(=O)c1ccccc1` (stereo unspecified), the activity change, negative = inhibition was -29% (active). The result for `CCc1ccc(-c2nn(-c3ccccc3)cc2CSC(=N)N)cc1` reads -37.5% (active); that for `CCc1ccc(-c2cc(C(=O)NCc3ccco3)c3ccccc3n2)s1`, “inactive”; that for `Cc1ccccc1C(=O)Nc1ccccc1Sc1ccccc1`, -26% (active). On to `O=C(Nc1ccccc1Cl)/C(Cl)=C(\Cl)S(=O)c1ccccc1` (stereo unspecified), for which the activity change, negative = inhibition is -22.5% (active). The result for `Cc1ccc(C2=Nc3c(ccc4ccccc34)C(c3ccncc3)=NN2)cc1` reads “inactive”. As for `CC(C)[C@H](NC(=O)OCc1ccccc1)C(=O)OCc1ccccc1`, the figure is -23.5% (active); as for `COc1ccc(Cl)cc1NC(=O)CN(C)Cc1ccc(OC)c(OC)c1`, “inactive”. As for `CCOC(=O)N1CCC(N(CCOC)C(=O)Nc2ccc(C)c(C)c2)CC1`, the figure is -33% (active); as for `CC(C(=O)NCC1CCCCC1)N(C)Cc1cccc(Cl)c1` (stereo unspecified), -47% (active).

Turning to `CCc1ccc2ncc(C(=O)c3ccccc3)c(N3CCOCC3)c2c1`, the activity change, negative = inhibition was -20.5% (active). As to `Cc1ccc(C(=O)c2c(NC(=O)c3ccccc3)sc(C)c2C)cc1`, the activity change, negative = inhibition was -21% (active). For the compound `COC(=O)C1=C(C)N(C(C)c2ccccc2)C(=O)/C1=C\c1ccco1` (stereo unspecified), the activity change, negative = inhibition was -22.5% (active). As for `CC(C)C(NC(=O)OCc1ccccc1)C(=O)OCC(=O)N1C(C)CCCC1C` (stereo unspecified), the entry is “inactive”. As to `Cc1ccccc1N1CCN(CC(=O)NCc2ccc(Cl)cc2)CC1`, the activity change, negative = inhibition entry was “inactive”. Turning to `CCc1ccccc1NC(=O)/C(=C/c1ccccc1)c1ccccc1`, the activity change, negative = inhibition was -33% (active). As for `O=C(Nc1ccc(Cl)c(Cl)c1)N1CC=C(c2ccccc2)CC1`, the entry is “inactive”. On to `C=CCn1c(SCC(=O)/C(C#N)=C(\C)N)nc2sc(C)c(C)c2c1=O`, for which the activity change, negative = inhibition result was “inactive”.

In the case of `Cc1nc2ccccc2c(-c2ccccc2)c1C(=O)c1ccccc1`, the activity change, negative = inhibition is -31% (active). `COc1cccc(COc2ccc(N(C)S(=O)(=O)c3ccccc3)cc2)c1`: the activity change, negative = inhibition entry is “inactive”. Take `CCOC(=O)C(C)Sc1nc2ccccc2c(=O)n1CC1CCCCC1` (stereo unspecified): the activity change, negative = inhibition was -32% (active). As for `Cc1ccc(N2C(=O)C3C(c4ccccc4)(C2=O)C3(c2ccccc2)c2ccccc2)cc1` (stereo unspecified), the entry is “inactive”; as for `Cc1cccc(C(=O)OC(C)C(=O)NC2CCCc3ccccc32)c1O` (stereo unspecified), -27% (active). The result for `CC(C)N(C(=O)CSc1nc(COc2ccccc2)nc2ccccc12)C(C)C` reads -42.5% (active); that for `O=C(OCC(=O)N(CCc1ccccc1)Cc1ccccc1)c1ccccc1[N+](=O)[O-]`, “inactive”; that for `CSCc1cc(N(C)C)nc(SCc2ccc(Cl)cc2Cl)n1`, -19.5% (active). The result for `Fc1ccc2[nH]c3c(N4CCSCC4)ncnc3c2c1` reads -38.5% (active); that for `COc1ccc(CN(C)C(C)C(=O)NC2CCCc3ccccc32)cc1` (stereo unspecified), -19.5% (active).

Turning to `Cc1ccc(C(C)C)cc1OCC(=O)Nc1ccccc1N1CCCC1`, the activity change, negative = inhibition result was “inactive”. As for `CC(NC(=S)NNS(=O)(=O)c1ccc(C(C)(C)C)cc1)c1ccccc1` (stereo unspecified), the entry is “inactive”. The result for `C=CS(=O)c1sc(Cl)c(N2CCOCC2)c1[N+](=O)[O-]` (stereo unspecified) reads -32.5% (active).

These data come from PubChem BioAssay AID493025 (Johns Hopkins Ion Channel Center, 2011).
